Several values for one entry are separate records, joined by “and”; a condition that tells them apart may be missing. Identical values can stand only once. Records with an inconclusive call do not appear. Activity calls are given as the source filed them. Calls follow the shape of the dose curve; as a rule, active = well fitted inhibition curve with a large enough effect; inconclusive = small, poorly fitted or top-dose-only effect; inactive = flat fitted curve, though single readings scatter.
Key:
[1] = Drug repurposing screens with cells derived from glioblastoma tumor samples (AID 1345199); conditions: GBM patient neurospheres viability, ATP luminescence, 48 h; also: nearly all actives have a fitted effect of over 40% in size
Method in brief: (§1)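 Primary testing used CD133+ neurospheres from four GBM patients, seven concentrations, 48 h exposure and ATP-based viability; confirmation added three slower-growing patient lines.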

astro = control astrocytes; assay: as above; conditions: viability, ATP luminescence, 48 h; series mostly up to 45.9 µM
Method in brief: as §1

[2] = at 45.9 µM (top of the series), tumour line B
[3] = at 45.9 µM (top of the series), tumour line D
[4] = at 46.1 µM (top of the series), tumour line C
[5] = at 20 µM (top of the series), tumour line C
[6] = at 21.2 µM (top of the series), tumour line B
[7] = at 46 µM (top of the series), tumour line A
[8] = at 21.2 µM (top of the series), tumour line D
% is scaled to controls: 0 for no effect and ±100 for the full control effect; potency is read from the fitted curve at half-maximal effect.

CC12CCC(C[N+](C)(CCC[N+](C)(C)C)C1)C2(C)C (configuration not stated)
inactive: activity, negative = cell killing [1, 2] -11.8% | activity, negative = cell killing [1, 3] -25.7% | activity, negative = cell killing [1, 4] 21.9% | Potency (astro)

CCN(CC)C(=O)[C@]1(c2ccccc2)C[C@@H]1CN
inactive: activity, negative = cell killing [1, 2] -4.91% | activity, negative = cell killing [1, 3] -13.9% | activity, negative = cell killing [1, 4] -22.9% | Potency (astro)

CCSc1ccc2c(c1)N(CCCN1CCN(C)CC1)c1ccccc1S2
inactive: activity, negative = cell killing [1, 5] -10.8% | activity, negative = cell killing [1, 6] -0.856% | Potency (astro)
active: Potency ([1]; tumour line A) 6.31 µM

O=C(O)C1=C(CSc2nnnn2CS(=O)(=O)O)CS[C@@H]2[C@H](NC(=O)[C@H](O)c3ccccc3)C(=O)N12
inactive: activity, negative = cell killing [1, 2] -15.2% | activity, negative = cell killing [1, 3] -23.3% | activity, negative = cell killing [1, 4] -17.1% | Potency (astro)

CC(C)(C)C(=O)OCC(=O)[C@H]1CC[C@H]2[C@@H]3CCC4=CC(=O)CC[C@]4(C)[C@H]3CC[C@]12C
inactive: activity, negative = cell killing [1, 2] -7.01% | activity, negative = cell killing [1, 3] -7.34% | activity, negative = cell killing [1, 4] 0.589% | Potency (astro)

CO/N=C(\C(=O)N[C@@H]1C(=O)N2C(C(=O)[O-])=C(C[n+]3cccc4c3CCC4)CS[C@H]12)c1csc(N)n1
inactive: activity, negative = cell killing [1, 2] -11.7% | activity, negative = cell killing [1, 3] -9.09% | Potency (astro)
active: Potency ([1]; tumour line C) 23.1 µM

CC(C)(Oc1ccc(C2CCCc3ccccc32)cc1)C(=O)O (configuration not stated)
inactive: activity, negative = cell killing [1, 2] -18.2% | activity, negative = cell killing [1, 3] -16.7% | activity, negative = cell killing [1, 7] -21.9% | Potency (astro)

O=S(=O)(O)CC(S)CS (configuration not stated)
inactive: activity, negative = cell killing [1, 2] -24.2% | activity, negative = cell killing [1, 3] -0.499% | activity, negative = cell killing [1, 4] -22% | Potency (astro)

CCCCCCCCCCCCCCCCCC[N+](C)(C)CCC[Si](OC)(OC)OC
inactive: activity, negative = cell killing [1, 2] -16.4% | activity, negative = cell killing [1, 3] -4.63% | activity, negative = cell killing [1, 4] -7.69% | Potency (astro)

C[C@]12CCC(=O)C[C@@H]1CC[C@@H]1[C@@H]2CC[C@]2(C)C=CC[C@@H]12
inactive: activity, negative = cell killing [1, 2] -7.67% | activity, negative = cell killing [1, 3] -11.4% | Potency (astro)
active: Potency ([1]; tumour line A) 20 µM

CCN(CC)CCOC(=O)c1cccnc1
inactive: activity, negative = cell killing [1, 2] -9.24% | activity, negative = cell killing [1, 3] 9.6% | activity, negative = cell killing [1, 4] -9.84% | Potency (astro)

O=C1c2ccccc2C(=O)C1c1ccc(F)cc1
inactive: activity, negative = cell killing [1, 2] -20.2% | activity, negative = cell killing [1, 3] -13.5% | activity, negative = cell killing [1, 7] -45.8% | Potency (astro)

COC1[C@@H](O[C@@H]2O[C@H](C)[C@@H](O[C@H]3C[C@@](C)(O)[C@H](OC(=O)CC(C)C)[C@H](C)O3)[C@H](N(C)C)[C@H]2O)[C@@H](CC=O)C[C@@H](C)[C@@H](O)/C=C/C=C/C[C@@H](C)OC(=O)C[C@H]1OC(C)=O (some centres not stated)
inactive: activity, negative = cell killing [1, 5] -1.06% | activity, negative = cell killing [1, 6] -12.1% | activity, negative = cell killing [1, 8] -12.4% | Potency (astro)

CN[C@H](CC(C)C)C(=O)N[C@H]1C(=O)N[C@@H](CC(N)=O)C(=O)N[C@H]2C(=O)N[C@H]3C(=O)N[C@H](C(=O)N[C@@H](C(=O)O)c4cc(O)cc(O)c4-c4cc3ccc4O)[C@H](O)c3ccc(c(Cl)c3)Oc3cc2cc(c3O[C@@H]2O[C@H](CO)[C@@H](O)[C@H](O)[C@H]2O[C@H]2C[C@](C)(N)C(O)[C@H](C)O2)Oc2ccc(cc2Cl)[C@H]1O (some centres not stated)
inactive: activity, negative = cell killing [1, 2] -21.4% and -13.5% | activity, negative = cell killing [1, 3] -14.4% and -8.53% | activity, negative = cell killing [1, 4] -11% and 8.66% | Potency (astro)

O=C1c2ccccc2C(=O)C1c1ccc(Cl)cc1
inactive: activity, negative = cell killing [1, 2] -10.4% | activity, negative = cell killing [1, 3] -11.7% | activity, negative = cell killing [1, 4] -10.5% | Potency (astro)

CCCCC[C@H](O)/C=C/[C@H]1[C@H](O)CC(=O)[C@@H]1C/C=C\CCCC(=O)O
inactive: activity, negative = cell killing [1, 2] -2.11% | activity, negative = cell killing [1, 3] -17.7% | activity, negative = cell killing [1, 4] -15.8% | Potency (astro)

COc1c(O[C@@H]2O[C@H](CO)[C@@H](O)[C@H](O)[C@H]2O)cc2c(c1OC)-c1ccc(SC)c(=O)cc1[C@@H](NC(C)=O)CC2
inactive: activity, negative = cell killing [1, 6] -28.7% | activity, negative = cell killing [1, 8] -5.86% | activity, negative = cell killing ([1]; at 21.3 µM (top of the series), tumour line A) -6.81% | Potency (astro)

O=C(O)COc1ccccc1/C=N/NC(=O)c1ccncc1
inactive: activity, negative = cell killing [1, 2] -7.55% | activity, negative = cell killing [1, 3] 5.85% | activity, negative = cell killing [1, 4] -10.4% | Potency (astro)

CCOC(=O)Cc1ccc(-c2ccccc2)cc1
inactive: activity, negative = cell killing [1, 2] -6.74% | activity, negative = cell killing [1, 3] -7.57% | activity, negative = cell killing [1, 4] 36.2% | Potency (astro)

CNC(=O)OCc1cccc(COC(=O)NC)n1
inactive: activity, negative = cell killing [1, 2] -20.8% | activity, negative = cell killing [1, 3] 4.88% | activity, negative = cell killing [1, 7] -25.4% | Potency (astro)

NC(N)=NCC1COc2ccccc2O1 (configuration not stated)
inactive: activity, negative = cell killing [1, 2] -11.5% | activity, negative = cell killing [1, 3] -28.1% | Potency (astro)
active: Potency ([1]; tumour line A) 35.5 µM

CN1CCN(C(c2ccccc2)c2ccc(Cl)cc2)CC1 (configuration not stated)
inactive: activity, negative = cell killing [1, 5] 3.89% | activity, negative = cell killing [1, 6] -16.8% | Potency (astro)
active: Potency ([1]; tumour line A) 11.2 µM

C=CC1=C(C(=O)O)N2C(=O)[C@@H](NC(=O)/C(=N/OCC(=O)O)c3csc(N)n3)[C@H]2SC1 (stereo in doubt)
inactive: activity, negative = cell killing [1, 5] 2.81% | activity, negative = cell killing [1, 6] -6.13% | activity, negative = cell killing [1, 8] -19.8% | Potency (astro)

Source: PubChem BioAssay (NCATS)
